Results published in PubChem BioAssay (NCI).
Where “and” joins values, the source holds several entries; their conditions need not be identical. Equal values may be shown once. The panel holds about 79,000 compounds, 15% with a hit somewhere; the sample as a whole holds those more often. A structure can be active in one record and inactive in another. Calls of active or inactive are those of the source. Rule as the data show it: active = growth inhibition above about 70%; inactive = the rest.

Legend:
[1] = NCI Yeast Anticancer Drug Screen. Data for the rad52 strain (AID 147);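 also: 0% = growth of vehicle-treated control cultures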; conditions: S. cerevisiae rad52 mutant growth inhibition, stronger effect = higher value
Method in brief: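 Growth of repair-deficient yeast cells was compared between compound-treated and vehicle-treated cultures to give percent inhibition.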

[2] = NCI Yeast Anticancer Drug Screen. Data for the wt1 strain (AID 149);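 also: 0% = growth of vehicle-treated wt1 cultures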; conditions: S. cerevisiae wt1 strain (SPY 50644) growth inhibition, stronger effect = higher value
Method in brief: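 Using yeast strain wt1, compound-induced growth inhibition was determined against vehicle-treated cultures.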

[3] = NCI Yeast Anticancer Drug Screen. Data for the rad50EPP+ strain (AID 151);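 also: 0% = growth of vehicle-treated control cultures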; conditions: S. cerevisiae rad50 mutant strain, stronger effect = higher value
Method in brief: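 Measured: growth inhibition of rad50EPP+ yeast. Reference: vehicle-treated controls. Screen uses strains with defined genetic alterations in DNA damage repair or cell cycle control.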

[4] = NCI Yeast Anticancer Drug Screen. Data for the mgt1 strain (AID 153); conditions: S. cerevisiae mgt1 mutant growth inhibition, stronger effect = higher value
Method in brief: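 Compounds were applied to mgt1 mutant yeast, and growth was then compared against vehicle-treated control cultures to give percent inhibition.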

[5] = NCI Yeast Anticancer Drug Screen. Data for the rad50 strain (AID 155);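 also: 0% = growth of vehicle-only cultures of the same strain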; conditions: S. cerevisiae rad50 strain growth inhibition, stronger effect = higher value
Method in brief: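 Relative growth inhibition (compound vs vehicle) was measured in yeast with a defined repair-gene alteration.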

[6] = NCI Yeast Anticancer Drug Screen. Data for the mec2-1 strain (AID 157); conditions: S. cerevisiae mec2-1 strain, stronger effect = higher value
Method in brief: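 Compounds were applied to mec2-1 yeast cells. Their growth was then compared with that of vehicle-treated cultures to give growth inhibition.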

[7] = NCI Yeast Anticancer Drug Screen. Data for the rad14 strain (AID 159);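 also: 0% = growth of vehicle-treated control cultures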; conditions: S. cerevisiae rad14 strain growth inhibition, stronger effect = higher value
Method in brief: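 Screen for anticancer potential: a yeast strain altered in DNA damage repair is grown with compound, and reduced growth is quantified against vehicle controls.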

[8] = NCI Yeast Anticancer Drug Screen. Data for the sgs1 mgt1 strain (AID 161);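 also: 0% = growth of cultures given vehicle only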; conditions: S. cerevisiae sgs1 mgt1 strain, stronger effect = higher value
Method in brief: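 Compounds are added to genetically altered yeast, and growth is compared with cultures given vehicle alone to give percent inhibition.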

[9] = NCI Yeast Anticancer Drug Screen. Data for the CLN2oe strain (AID 163);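 also: 0% = growth of vehicle-only control cultures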; conditions: S. cerevisiae CLN2oe strain, stronger effect = higher value
Method in brief: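 Cells of an engineered yeast line with disturbed cell-cycle regulation are treated with compound. Inhibition of growth is then calculated relative to the vehicle-treated reference.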

[10] = NCI Yeast Anticancer Drug Screen. Data for the cln2 rad14 strain (AID 165);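 also: 0% = growth equal to vehicle treated cultures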; conditions: S. cerevisiae cln2 rad14 strain, stronger effect = higher value
Method in brief: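 Strain: cln2 rad14 yeast, altered in cell cycle control and DNA damage repair. Read-out: growth inhibition vs vehicle.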

[11] = NCI Yeast Anticancer Drug Screen. Data for the bub3 strain (AID 167); conditions: S. cerevisiae bub3 mutant strain, stronger effect = higher value
Method in brief: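 Screening used yeast with an engineered genetic alteration affecting cell cycle control. Compound-exposed cultures were compared with vehicle cultures, and reduced growth was taken as inhibition.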

[12] = NCI Yeast Anticancer Drug Screen. Data for the wt2 strain (AID 169);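 also: 0% = growth of vehicle-treated yeast cultures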; conditions: S. cerevisiae wt2 strain growth inhibition, stronger effect = higher value
Method in brief: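 Growth of compound-treated yeast is measured and expressed as inhibition relative to vehicle-only controls.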

[13] = NCI Yeast Anticancer Drug Screen. Data for the mlh1 strain (AID 171);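 also: 0% = growth of vehicle-treated control cultures of the same strain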; conditions: S. cerevisiae mlh1 strain growth inhibition, stronger effect = higher value
Method in brief: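 Test agents were incubated with yeast bearing a defined DNA damage repair or cell cycle control alteration; values are growth inhibition normalised to vehicle-treated cultures.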

[14] = NCI Yeast Anticancer Drug Screen. Data for the sgs1 strain (AID 173);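 also: 0% = growth of vehicle-only control cultures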; conditions: S. cerevisiae sgs1 mutant, stronger effect = higher value
Method in brief: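 Strain with an altered DNA repair or cell cycle pathway exposed to compound. Growth then measured. Value = inhibition versus vehicle control.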

[15] = NCI Yeast Anticancer Drug Screen. Data for the mlh1 rad18 strain (AID 175); conditions: S. cerevisiae mlh1 rad18 strain growth inhibition, stronger effect = higher value
Method in brief: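 A repair-deficient yeast strain is exposed to test compound, and growth is scored relative to vehicle-treated controls.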

[16] = NCI Yeast Anticancer Drug Screen. Data for the rad18 strain (AID 177); conditions: S. cerevisiae rad18 mutant growth inhibition, stronger effect = higher value
Method in brief: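 DNA-repair-defective yeast; compound treatment; growth inhibition scored against vehicle.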

[17] = at 5.0 µM (retest, dose inferred, filed as 0.5)
[18] = at 50.0 µM (retest, dose inferred, filed as 5.0)

Measured: growth inhibition

COc1ccc([N+]2=NC(c3ccc([N+](=O)[O-])cc3)=NN(c3ccccc3)C2)cc1
inactive: [1]; at 1.2 µM -3% and -1% | [1]; at 3.7 µM -1% and 1% | [1]; at 11.0 µM 1% and 2% | [1]; at 33.0 µM 37% and 12% | [2]; at 1.2 µM 1% | [2]; at 3.7 µM 0% | [2]; at 11.0 µM -3% and -5% | [2]; at 33.0 µM 1% and -2% | [3]; at 1.2 µM -10% and -9% | [3]; at 3.7 µM -4% and -5% | [3]; at 11.0 µM 3% and 4% | [3]; at 33.0 µM 32% and 9% | [4]; at 1.2 µM -1% | [4]; at 3.7 µM -2% and -6% | [4]; at 11.0 µM -1% and 2% | [4]; at 33.0 µM 43% and -6% | [5]; at 1.2 µM -6% and -5% | [5]; at 3.7 µM -16% | [5]; [17] 8% and 7% | [5]; at 11.0 µM -17% and -13% | [5]; at 33.0 µM 34% and 11% | [5]; [18] 52% and 31% | [6]; at 1.2 µM -5% and -1% | [6]; at 3.7 µM -5% and -2% | [6]; [17] -10% and -3% | [6]; at 11.0 µM -5% and 1% | [6]; at 33.0 µM 6% and 5% | [6]; [18] 21% and 4% | [7]; at 1.2 µM 2% | [7]; at 3.7 µM 1% | [7]; at 11.0 µM 4% and 2% | [7]; at 33.0 µM 14% and 9% | [8]; [17] 2% and -1% | [8]; [18] 22% and 50% | [9]; at 1.2 µM 0% and 5% | [9]; at 3.7 µM -3% and 0% | [9]; at 11.0 µM -7% and 4% | [9]; at 33.0 µM 21% and 9% | [10]; [17] 5% and -13% | [10]; [18] 48% and 43% | [10]; at 50.0 µM 51% and 38.8% | [11]; at 1.2 µM 5% and 1% | [11]; at 3.7 µM 17% and 4% | [11]; [17] 15% and 17% | [11]; at 11.0 µM 17% and 9% | [11]; at 33.0 µM 35% and 5% | [12]; at 1.2 µM 0% and 1% | [12]; at 3.7 µM -1% | [12]; at 11.0 µM -2% | [12]; at 33.0 µM 27% and 7% | [13]; at 1.2 µM 0% | [13]; at 3.7 µM -2% and -3% | [13]; at 11.0 µM -1% and -3% | [13]; at 33.0 µM 14% and 16% | [14]; at 1.2 µM -2% and -3% | [14]; at 3.7 µM 3% and -1% | [14]; at 11.0 µM 8% | [14]; at 33.0 µM 48% and 42% | [15]; [17] 4% and 9% | [15]; [18] 67% and 51% | [16]; at 1.2 µM -8% and -5% | [16]; at 3.7 µM -2% and -3% | [16]; at 11.0 µM 12% and 15% | [16]; at 33.0 µM 34% and 33%
82% (active) and 58% (inactive): [3]; at 100.0 µM
90% (active) and 56% (inactive): [11]; at 100.0 µM
92% (active) and 50% (inactive): [6]; at 100.0 µM
78.8% (active) and 63.6% (inactive): [8]; at 50.0 µM
93% (active) and 41% (inactive): [4]; at 100.0 µM
91% (active) and 63% (inactive): [7]; at 100.0 µM
92% (active) and 59% (inactive): [13]; at 100.0 µM
active: [1]; at 100.0 µM 91% | [2]; at 100.0 µM 94% and 89% | [5]; at 50.0 µM 78.3% and 73.8% | [5]; at 100.0 µM 90% and 88% | [6]; at 50.0 µM 75.2% and 70.8% | [9]; at 100.0 µM 90% and 70% | [11]; [18] 84% and 88% | [11]; at 50.0 µM 90.5% and 91.4% | [12]; at 100.0 µM 93% | [14]; at 100.0 µM 93% and 92% | [15]; at 50.0 µM 87.9% and 86.3% | [16]; at 100.0 µM 90% and 87%
